This note sets out measurements from PubChem BioAssay (NCI).

The panel holds about 83,000 compounds, 20% with a hit somewhere; the sample as a whole holds those more often.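 Compound tested at a single concentration for 48 hours in 96-well plates; a percent growth value below 10 was scored as active.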 Unmarked numbers belong to inactive results. The source made the active and inactive calls.

Some test systems named below: SK-MEL-2 melanoma; EKVX NSCLC; SN12C renal; UO-31 renal; TK-10 renal; ACHN renal; CAKI-1 renal; A498 renal; CCRF-CEM leukemia; MOLT-4 leukemia; SR leukemia; OVCAR-8 ovarian; OVCAR-5 ovarian; OVCAR-4 ovarian; SK-OV-3 ovarian; IGROV1 ovarian; OVCAR-3 ovarian; HS 578T breast; RPMI-8226 leukemia; NCI/ADR-RES ovarian.
Test in all cases: NCI-60 one-dose screen, 48 h (100 = growth as untreated, 0 = no growth, -100 = all killed)
What all share (conditions): 10 µM unless noted

In the case of `O=[N+]([O-])c1ccccc1NCSc1ccc(Cl)cc1`, the growth is 114% with SK-MEL-2 melanoma; 104% in the assay with EKVX NSCLC; 72% with SN12C renal; 68.3% in the assay on UO-31 renal; 101% in the assay on TK-10 renal; 104% in the assay on ACHN renal. Besides, the growth in the assay on CAKI-1 renal was 95.3%; with A498 renal it was 86%; in the assay on CCRF-CEM leukemia it was 25%; in the assay with MOLT-4 leukemia, 49.7%; in the assay on SR leukemia it was 65%; with OVCAR-8 ovarian, 95.5%. In addition, the growth was 114% in the assay on OVCAR-5 ovarian; 108% in the assay with OVCAR-4 ovarian; 109% with SK-OV-3 ovarian; 123% with IGROV1 ovarian; 109% in the assay on OVCAR-3 ovarian; 99.7% with HS 578T breast.

For the compound `CC(=O)CC[C@H]1C(=O)N[C@@H](C(C)C)C(=O)N[C@@H](Cc2cc(O)cc(F)c2)C(=O)N2CCC[C@H](N2)C(=O)O[C@H](/C(C)=C/C=C/C(=O)OC(C)(C)C)C/C=C/C=C/[C@H](O)[C@H](C)[C@H]1O`, the growth is 62.3% in the assay with SK-MEL-2 melanoma; 71.3% in the assay on EKVX NSCLC; 53.7% in the assay with SN12C renal; 56.2% with UO-31 renal; 62.6% with TK-10 renal; 62.6% in the assay with ACHN renal. For the same compound, the growth with CAKI-1 renal is 57.4%; with A498 renal, 82.3%; with CCRF-CEM leukemia, 46.3%; in the assay with MOLT-4 leukemia, 49.5%; in the assay with SR leukemia it was 16.7%; with RPMI-8226 leukemia it was 37.1%. Moreover, the growth is 88.6% in the assay with OVCAR-5 ovarian; 56.6% in the assay with OVCAR-4 ovarian; 48.8% with SK-OV-3 ovarian; 43.8% with IGROV1 ovarian; 54.2% with OVCAR-3 ovarian; 55.9% in the assay on HS 578T breast. In addition, the growth in the assay on NCI/ADR-RES ovarian was 77.7%.

As to `CCOC(=O)c1[nH]c(C)c(C(=O)OCc2ccccc2C#N)c1C`, the growth was 82.3% in the assay on SK-MEL-2 melanoma; 114% in the assay with EKVX NSCLC; 95% in the assay on SN12C renal; 88.3% in the assay with UO-31 renal; 90.9% with TK-10 renal; 87.4% in the assay on ACHN renal. In addition, the growth in the assay on CAKI-1 renal is 82.1%; in the assay with A498 renal, 79.3%; with CCRF-CEM leukemia, 92.4%; in the assay on MOLT-4 leukemia, 78.8%; in the assay with SR leukemia it was 45.7%; with OVCAR-8 ovarian it was 70.5%. Moreover, the growth was 105% in the assay with OVCAR-5 ovarian; 85.8% with OVCAR-4 ovarian; 88.3% in the assay on SK-OV-3 ovarian; 44.6% with IGROV1 ovarian; 62.5% in the assay on OVCAR-3 ovarian; 49.1% in the assay with HS 578T breast. In the assay with NCI/ADR-RES ovarian, the growth was 14.9%.

For the compound `CCN(CC)CCCNc1nc2ccccc2c2c(=O)c3cc(Cl)ccc3sc12`, the growth in the assay on SK-MEL-2 melanoma is 108%; with EKVX NSCLC, 79.1%; in the assay with SN12C renal it was 66.9%; in the assay with UO-31 renal, 33.8%; in the assay with TK-10 renal, 68.7%; in the assay with ACHN renal, 47.3%. The growth in the assay on CAKI-1 renal was 23%; in the assay on A498 renal, 41.4%; in the assay with CCRF-CEM leukemia, 11.7%; with MOLT-4 leukemia, 5.32% (active); in the assay with SR leukemia it was -15.7% (active); in the assay with OVCAR-8 ovarian, 61.5%. Moreover, the growth in the assay with OVCAR-5 ovarian was 75.5%; in the assay on OVCAR-4 ovarian it was 45.1%; in the assay on SK-OV-3 ovarian, 89.3%; with IGROV1 ovarian it was 50.7%; in the assay on OVCAR-3 ovarian, 40.5%; with HS 578T breast, 64.3%. Moreover, the growth in the assay on NCI/ADR-RES ovarian is 74.1%.

For `COc1cc(C2CC(c3ccc(SC)cc3)=NN2C(C)=O)cc(OC)c1OC` (configuration not stated), the growth in the assay on SK-MEL-2 melanoma is 65.5%; in the assay with EKVX NSCLC it was 74.5%; in the assay on SN12C renal, 91.4%; in the assay with UO-31 renal, 71.2%; in the assay with TK-10 renal, 86.2%; with ACHN renal, 89.3%. The growth with CAKI-1 renal is 65.5%; with A498 renal, 68.1%; in the assay with CCRF-CEM leukemia it was 52.9%; in the assay with MOLT-4 leukemia it was 43.2%; in the assay on SR leukemia, 33.8%; in the assay on OVCAR-8 ovarian it was 80.3%. In addition, the growth with OVCAR-5 ovarian is 100%; with OVCAR-4 ovarian, 93.8%; in the assay on SK-OV-3 ovarian, 89%; in the assay on IGROV1 ovarian, 53.8%; with OVCAR-3 ovarian, 21.7%; in the assay on HS 578T breast it was 79.7%. In addition, the growth in the assay with NCI/ADR-RES ovarian is 24.4%.

On to `Oc1ccc(C#CCOc2ccccc2)cc1CNCCN(Cc1ccccn1)Cc1ccccn1`, for which the growth in the assay on SK-MEL-2 melanoma is 61.2%; with EKVX NSCLC, 16%; in the assay on SN12C renal, 13.9%; with UO-31 renal, -2.48% (active); in the assay with TK-10 renal, 26.2%; with ACHN renal, 9.66% (active). Moreover, the growth with CAKI-1 renal was 28.4%; in the assay with A498 renal, -21.8% (active); in the assay with CCRF-CEM leukemia it was 6.83% (active); with MOLT-4 leukemia, 1.72% (active); with SR leukemia it was -4.08% (active); in the assay on OVCAR-8 ovarian, 15.2%. Also, the growth with OVCAR-5 ovarian was 27.2%; in the assay with OVCAR-4 ovarian, 11.3%; in the assay with SK-OV-3 ovarian, 18%; in the assay on IGROV1 ovarian, 13.4%; with OVCAR-3 ovarian it was 12.1%; in the assay on HS 578T breast, 35.5%. Moreover, the growth with NCI/ADR-RES ovarian was 0.625% (active).

Consider `Cc1ccc2sc3c(NCCCN)nc4ccccc4c3c(=O)c2c1`, for which the growth was 107% with SK-MEL-2 melanoma; 82.7% in the assay on EKVX NSCLC; 69.2% in the assay on SN12C renal; 47.1% in the assay on UO-31 renal; 85.2% in the assay on TK-10 renal; 20.6% with ACHN renal. The growth with CAKI-1 renal was -6.43% (active); with A498 renal it was 44.6%; in the assay on CCRF-CEM leukemia it was 5.2% (active); in the assay on MOLT-4 leukemia, -30.6% (active); in the assay on SR leukemia, -31.8% (active); in the assay on OVCAR-8 ovarian, 38.3%. Also, the growth with OVCAR-5 ovarian was 85.8%; in the assay with OVCAR-4 ovarian it was 28%; with SK-OV-3 ovarian, 90.2%; in the assay with IGROV1 ovarian it was 65.7%; with OVCAR-3 ovarian, 2.61% (active); in the assay on HS 578T breast it was 59.8%. Further, in the assay on NCI/ADR-RES ovarian, the growth was 39.4%.
